A selection: hits, their analogues and other compounds. The true share with any hit is near 3.1%.
BRCT inh green: qHTS Assay for Inhibitors of BRCT-Phosphoprotein Interaction (Green Fluorophore); 75,000 tested, 0.05% active; Breast cancer type 1 susceptibility protein (Homo sapiens), P38398; AID 875, 2007; Potency, µM (doses to about 76.9 µM), for the others: top-dose activity change, negative = inhibition, actives largely listed as inhibitors; BRCA1 BRCT-phosphopeptide binding, green fluorescence polarization;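 also: potency is read from the fitted curve at half-maximal effect; plate controls were peptide without protein for full effect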
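Compounds were incubated for 12 min at room temperature with a complex of 100 nM fluorescein-tagged pBACH1 decapeptide and 250 nM His-tagged BRCT protein. Buffer was phosphate pH 7.3 with EDTA, DTT and Tween 20. Disruption of binding lowers the polarization signal.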
DNA Pol III inh: qHTS Assay for Inhibitors of DNA Polymerase III Holoenzyme System | 71,000 tested, 0.25% active | reconstituted DNA polymerase III holoenzyme replication, biochemical | Potency, µM (top dose mostly 57.1 µM), without a hit: at the top dose activity change, negative = inhibition; also: potency is read from the fitted curve at half-maximal effect; % is scaled to controls: 0 for no effect and ±100 for the full control effect
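Reconstituted *E. coli* holoenzyme (0.35 nM Pol III, 1 nM beta, 154 nM SSB, 2 nM primase) was preincubated with compound for 15 min at RT. Synthesis on 1.4 nM ssM13Gori ran 35 min, then was stopped with PicoGreen/EDTA and read as dsDNA fluorescence.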
BRCT PPI red: qHTS Assay for Inhibitors of BRCT-Phosphoprotein Interaction (Red Fluorophore); Breast cancer type 1 susceptibility protein (Homo sapiens), P38398; BRCT-phosphopeptide binding, red fluorescence polarization; Potency, µM (doses to about 76.9 µM), for inactives: at the highest dose activity change, negative = inhibition, hits mostly inhibitors; 75,000 tested, 0.03% active; AID 892, 2007; also: % is scaled to controls: 0 for no effect and ±100 for the full control effect
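Fluorescence polarization: 100 nM His-tagged BRCA1 BRCT with 100 nM TAMRA-labelled phospho-BACH1 decapeptide, phosphate buffer pH 7.3 with 150 mM NaCl, DTT, 0.01% Tween 20; 12 min RT. Binding inhibition seen as FP decrease.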
Tau fil binding: qHTS Assay for Tau Filament Binding; recombinant tau filaments, thioflavin S fluorescence, 15 h; filaments grown with octadecylsulfate alongside compound; Potency, µM (top dose mostly 57.1 µM), for inactives: top-dose activity change, negative = inhibition; 71,000 tested, 2% active; AID 596, 2007;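 also: potency is read from the fitted curve at half-maximal effect; % is scaled to controls: 0 for no effect and ±100 for the full control effect; actives lower thioflavin S fluorescence by blocking filaments or displacing dye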
Target sequence (P10636 whole entry, looked up): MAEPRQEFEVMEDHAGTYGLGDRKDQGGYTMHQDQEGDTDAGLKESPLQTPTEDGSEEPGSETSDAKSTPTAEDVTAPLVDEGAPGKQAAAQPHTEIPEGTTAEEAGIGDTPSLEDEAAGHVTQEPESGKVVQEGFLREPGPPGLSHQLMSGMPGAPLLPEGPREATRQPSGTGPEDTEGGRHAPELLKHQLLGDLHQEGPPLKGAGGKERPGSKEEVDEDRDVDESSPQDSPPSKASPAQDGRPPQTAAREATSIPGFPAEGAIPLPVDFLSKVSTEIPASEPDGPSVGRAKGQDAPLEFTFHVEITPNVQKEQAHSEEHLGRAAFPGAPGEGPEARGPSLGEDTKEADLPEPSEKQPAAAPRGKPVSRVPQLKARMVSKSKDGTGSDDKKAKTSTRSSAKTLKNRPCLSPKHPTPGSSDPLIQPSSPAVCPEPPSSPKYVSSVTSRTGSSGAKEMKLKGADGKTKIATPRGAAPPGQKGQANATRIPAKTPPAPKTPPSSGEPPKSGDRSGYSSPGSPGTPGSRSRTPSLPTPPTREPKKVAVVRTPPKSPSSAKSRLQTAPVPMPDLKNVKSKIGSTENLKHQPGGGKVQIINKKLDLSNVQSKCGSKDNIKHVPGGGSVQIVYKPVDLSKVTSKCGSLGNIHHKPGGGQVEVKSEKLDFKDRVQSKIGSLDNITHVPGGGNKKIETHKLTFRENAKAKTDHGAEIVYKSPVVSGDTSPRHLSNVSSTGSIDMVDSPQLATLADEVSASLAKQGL
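Quantitative HTS: thioflavine S signal from ODS-induced tau filaments, excited at 450 nm, emission 510 nm. Conditions: 1 uM tau, 30 uM ODS, 15 h at 37 C, pH 7.4.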
15-hLO inh: qHTS Assay for Inhibitors of 15-hLO (15-human lipoxygenase); 74,000 tested, 1.4% active; Potency, µM (titrated, usually from 57.1 µM), for inactives: at the top dose activity change, negative = inhibition, most hits filed as inhibitors; purified 15hLO-1, xylenol orange hydroperoxide absorbance; AID 887, 2007; Polyunsaturated fatty acid lipoxygenase ALOX15 (Homo sapiens), P16050; also: potency is read from the fitted curve at half-maximal effect; % is scaled to controls: 0 for no effect and ±100 for the full control effect; nearly all actives have a fitted effect of over 55% in size
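Hydroperoxide formed from arachidonic acid (50 uM) by purified human 15hLO-1 (40 nM) oxidizes ferrous iron, and the ferric-xylenol orange complex is read at 573 versus 405 nm. Compounds were preincubated 15 min; reaction ran 6 min at room temperature.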
TsaE inh: qHTS Assay for Inhibitors of YjeE. purified YjeE enzyme, qHTS inhibition assay. Potency, µM. 71,000 tested, 0.05% active. AID 605, 2007
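Purified YjeE (10 uM) with BODIPY Texas Red-labeled ADP probe (2 uM); compounds pin-transferred, 15 min at room temperature. Binding inhibition read as decreased fluorescence polarization; ADP titration as control.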
* hit, by the source's call; [ ] = dose if it differs, or a comment. Calls follow the shape of the dose curve; as a rule, active = well fitted curve in the direction sought with a large enough effect; inconclusive = small, poorly fitted or top-dose-only effect, or another doubt; inactive = no such curve, though single readings can be large; an effect the other way counts as inactive or inconclusive.

What do the screens show for `COc1ccc(/C=C/C(=O)c2cccs2)cc1OC`?
BRCT inh green: -5%; BRCT PPI red: 1%; 15-hLO inh: -21%[25.6 µM]

How did N=c1c2c(-c3ccccc3)c(-c3ccccc3)n(Cc3ccco3)c2ncn1Cc1ccco1 do in these assays?
BRCT inh green: 60%; DNA Pol III inh: -8%; BRCT PPI red: -4%; Tau fil binding: inactive; 15-hLO inh: 25µM*; TsaE inh: inconclusive

What do the screens show for `COc1ccc([C@@H]2CC(=O)c3c(O)cc(O[C@@H]4O[C@@H](CO[C@@H]5O[C@@H](C)[C@@H](O)[C@@H](O)[C@H]5O)[C@@H](O)[C@@H](O)[C@H]4O)cc3O2)cc1O`?
DNA Pol III inh: -7%; Tau fil binding: 152%; TsaE inh: inactive

How did N#Cc1c(/N=C/c2cccs2)sc2c1CCCCC2 do in these assays?
BRCT inh green: -3%; DNA Pol III inh: 7%; BRCT PPI red: 0%; Tau fil binding: 13µM*; 15-hLO inh: -10%; TsaE inh: inactive

How did C[C@@H](C(=O)O)/C(=C/c1ccc2c(c1)OCO2)C(=O)O do in these assays?
BRCT inh green: 0%[15.4 µM]; DNA Pol III inh: -7%[11.4 µM]; BRCT PPI red: 1%[15.4 µM]; Tau fil binding: 4%[11.4 µM]; 15-hLO inh: 5%[11.4 µM]; TsaE inh: inactive

What do the screens show for `O=C(/C=C\c1ccc(O)c(O)c1)O[C@H]1C[C@@](O)(C(=O)O)C[C@H](O)[C@@H]1O`?
DNA Pol III inh: -7%; Tau fil binding: inconclusive; TsaE inh: inactive

What do the screens show for `COc1ccccc1CCn1c(=O)c(-c2ccc(Cl)cc2)nc2cncnc21`?
BRCT inh green: 1%; DNA Pol III inh: 12%; BRCT PPI red: -1%; Tau fil binding: 13µM*; 15-hLO inh: -12%; TsaE inh: inactive

Results for CCCCCCCCCCCCCCCCCCOC[C@@H](COP(=O)([O-])OCC[N+](C)(C)C)OC ?
BRCT inh green: -2%; DNA Pol III inh: -1%; BRCT PPI red: -4%; Tau fil binding: -1%; 15-hLO inh: 12%; TsaE inh: inactive

Results for Cc1ccc2oc(-c3ccccc3)cc(=O)c2c1 ?
BRCT inh green: -2%; BRCT PPI red: -4%; 15-hLO inh: 7%[25.6 µM]

How did COc1cccc(Cn2c(=O)c(-c3ccc(Cl)cc3)nc3cnc(N4CCNCC4)nc32)c1 do in these assays?
BRCT inh green: 0%; DNA Pol III inh: -9%; BRCT PPI red: -1%; Tau fil binding: 4µM*; 15-hLO inh: 4%; TsaE inh: inactive

Results for COc1ccc(-c2coc3ccc(O[C@@H]4O[C@@H](COC(C)=O)[C@@H](OC(C)=O)[C@@H](OC(C)=O)[C@H]4OC(C)=O)c(OC(C)=O)c3c2=O)cc1 ?
DNA Pol III inh: -5%; Tau fil binding: inconclusive; TsaE inh: inactive

Results for O=S(=O)(O)c1cc(S(=O)(=O)O)c2c(N=Nc3cccc4ccccc34)c(O)ccc2c1 ?
BRCT inh green: -4%[15.4 µM]; DNA Pol III inh: -7%[11.4 µM]; BRCT PPI red: 1%[15.4 µM]; Tau fil binding: 4µM*; 15-hLO inh: -6%[11.4 µM]; TsaE inh: inactive

Results for CCCCN(CC)S(=O)(=O)c1cccc2cccnc12 ?
BRCT inh green: 0%; DNA Pol III inh: -3%; BRCT PPI red: 0%; Tau fil binding: -3%; 15-hLO inh: -7%; TsaE inh: inactive

Assay outcomes as filed in PubChem.
